{"source": "ChEMBL document CHEMBL1157539", "about": "“Thousands of chemical starting points for antimalarial lead identification” (Nature, 2010)", "format_in_all_cases": "functional", "key": {"Plasmodium falciparum [1]": {"system": "Plasmodium falciparum", "assay": "GSK_TCMDC: Inhibition of Plasmodium falciparum 3D7 in whole red blood cells, using parasite LDH activity as an index of growth. Test compounds present at 2uM"}, "Plasmodium falciparum [2]": {"system": "Plasmodium falciparum", "assay": "GSK_TCMDC: Inhibition of Plasmodium falciparum Dd2 in whole red blood cells, using parasite LDH activity as an index of growth. Test compounds present at 2uM"}, "HepG2": {"system": "HepG2", "assay": "GSK_TCMDC: Percent inhibition of human HepG2 cell line. Test compounds present at 10uM."}}, "data": [{"molecule": "CCN1CCN(c2cc(C)c3cc(NC(=O)c4cncc(Br)c4)ccc3n2)CC1", "values": [{"measurement": "Inhibition", "setting": "Plasmodium falciparum [1]", "value": 97, "unit": "%"}, {"measurement": "Inhibition", "setting": "Plasmodium falciparum [2]", "value": 63, "unit": "%"}, {"measurement": "Inhibition", "setting": "HepG2", "value": 3, "unit": "%"}]}, {"molecule": "Cc1cccc2nc(-c3ccc(-c4ccc(CN5CCN(CCN6CCOCC6)CC5)cc4)cc3)[nH]c12.O=C(O)C(F)(F)F", "values": [{"measurement": "Inhibition", "setting": "Plasmodium falciparum [1]", "value": 98, "unit": "%"}, {"measurement": "Inhibition", "setting": "Plasmodium falciparum [2]", "value": 74, "unit": "%"}, {"measurement": "Inhibition", "setting": "HepG2", "value": 49, "unit": "%"}]}, {"molecule": "Cc1cnc(C(=O)Nc2cccc(-c3cccc(-c4nc5cc(F)ccc5[nH]4)c3)c2)cn1", "values": [{"measurement": "Inhibition", "setting": "Plasmodium falciparum [1]", "value": 99, "unit": "%"}, {"measurement": "Inhibition", "setting": "Plasmodium falciparum [2]", "value": 24, "unit": "%"}, {"measurement": "Inhibition", "setting": "HepG2", "value": 25, "unit": "%"}]}, {"molecule": "CN1CCN(Cc2cc3cc(NC(=O)/C=C/c4ccc(Cl)cc4)ccc3s2)CC1.Cl", "values": [{"measurement": "Inhibition", "setting": "Plasmodium falciparum [1]", "value": 100, "unit": "%"}, {"measurement": "Inhibition", "setting": "Plasmodium falciparum [2]", "value": 20, "unit": "%"}, {"measurement": "Inhibition", "setting": "HepG2", "value": 51, "unit": "%"}]}, {"molecule": "O=C(Nc1ccc(OC2CCN(Cc3ccccc3)C2)c(Cl)c1)c1cccs1.O=C(O)C(F)(F)F", "note": "(stereo not given)", "values": [{"measurement": "Inhibition", "setting": "Plasmodium falciparum [1]", "value": 97, "unit": "%"}, {"measurement": "Inhibition", "setting": "Plasmodium falciparum [2]", "value": 96, "unit": "%"}, {"measurement": "Inhibition", "setting": "HepG2", "value": 13, "unit": "%"}]}, {"molecule": "COc1cc2nc(Cl)nc(Nc3ccncc3)c2cc1OC.Cl", "values": [{"measurement": "Inhibition", "setting": "Plasmodium falciparum [1]", "value": 86, "unit": "%"}, {"measurement": "Inhibition", "setting": "Plasmodium falciparum [2]", "value": 33, "unit": "%"}, {"measurement": "Inhibition", "setting": "HepG2", "value": 11, "unit": "%"}]}, {"molecule": "C#CCN(Cc1ccc2[nH]c(N)nc(=O)c2c1)c1ccc(C(=O)N[C@@H](CCC(=O)O)C(=O)O)cc1", "values": [{"measurement": "Inhibition", "setting": "Plasmodium falciparum [1]", "value": 95, "unit": "%"}, {"measurement": "Inhibition", "setting": "Plasmodium falciparum [2]", "value": 96, "unit": "%"}, {"measurement": "Inhibition", "setting": "HepG2", "value": 45, "unit": "%"}]}, {"molecule": "CS(=O)(=O)c1cccc2sc(N3CCN(C(=O)c4ccc([N+](=O)[O-])o4)CC3)nc12", "values": [{"measurement": "Inhibition", "setting": "Plasmodium falciparum [1]", "value": 84, "unit": "%"}, {"measurement": "Inhibition", "setting": "Plasmodium falciparum [2]", "value": 61, "unit": "%"}, {"measurement": "Inhibition", "setting": "HepG2", "value": 0, "unit": "%"}]}, {"molecule": "Cn1cc(C2CCN(CCCCNC(=O)c3ccc(C(=O)Nc4ccc(C#N)cc4)cc3)CC2)c2ccccc21", "values": [{"measurement": "Inhibition", "setting": "Plasmodium falciparum [1]", "value": 100, "unit": "%"}, {"measurement": "Inhibition", "setting": "Plasmodium falciparum [2]", "value": 58, "unit": "%"}, {"measurement": "Inhibition", "setting": "HepG2", "value": 16, "unit": "%"}]}, {"molecule": "CCCCN1CC[C@@H](CCC(O)c2ccnc3ccc(OCCC(C)C)cc23)[C@@H](CC)C1.O=C(O)C(=O)O", "note": "(stereo not given in full)", "values": [{"measurement": "Inhibition", "setting": "Plasmodium falciparum [1]", "value": 94, "unit": "%"}, {"measurement": "Inhibition", "setting": "Plasmodium falciparum [2]", "value": 90, "unit": "%"}, {"measurement": "Inhibition", "setting": "HepG2", "value": 22, "unit": "%"}]}]}
